Records with an inconclusive call do not appear. A call without a number means that no potency is given here. Unmarked numbers belong to inactive results. Active and inactive are the calls of the source. The call rests on the fitted dose curve.

This note sets out measurements from PubChem BioAssay (Tox21).
Potency means the concentration at half of the fitted maximal effect.

This assay deals with 5-hydroxytryptamine receptor 2A (Homo sapiens) (UniProt P28223). In words: 5-hydroxytryptamine receptor 2A (HTR2A) small molecule agonists, cell-based qHTS assay (AID 1963587). Further: nearly all actives have a fitted effect of over 30% in size. The following applies: HTR2A-CHO cells, calcium flux fluorescence, agonist mode; series mostly up to 76.8 µM. The text has this: National Center for Advancing Translational Sciences [NCATS]
Sequence of 5-hydroxytryptamine receptor 2A (Homo sapiens) (P28223 whole entry, looked up): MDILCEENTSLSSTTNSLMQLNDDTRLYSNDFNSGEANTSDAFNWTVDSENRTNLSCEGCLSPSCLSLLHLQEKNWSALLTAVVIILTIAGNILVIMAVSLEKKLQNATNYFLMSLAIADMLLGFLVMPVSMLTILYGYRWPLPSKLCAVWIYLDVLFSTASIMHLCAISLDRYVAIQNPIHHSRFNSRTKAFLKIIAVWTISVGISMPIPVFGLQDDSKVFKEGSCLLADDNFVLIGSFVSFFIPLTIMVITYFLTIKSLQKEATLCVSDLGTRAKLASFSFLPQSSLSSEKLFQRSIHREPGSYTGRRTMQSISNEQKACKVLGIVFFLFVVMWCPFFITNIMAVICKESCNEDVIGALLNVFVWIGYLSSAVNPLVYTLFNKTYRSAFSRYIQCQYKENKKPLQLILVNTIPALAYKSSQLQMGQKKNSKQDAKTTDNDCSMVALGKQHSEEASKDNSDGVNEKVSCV
Division of Preclinical Innovation [DPI]
U.S. Environmental Protection Agency [EPA]
National Institutes of Environmental Health Sciences [NIEHS]
National Toxicology Program [NTP]
U.S. Food and Drug Administration [FDA]
The HTR2A receptor is a subtype of the 5-HT2 receptor that belongs to the serotonin receptor family and is a G protein-coupled receptor (GPCR). The HTR2A-CHO cell line stably expressing human 5-hydroxytryptamine receptor 2A (HTR2A) can be used for screening agonists of interactions between 5-HT2 and its ligands. The HTR2A-CHO calcium flux assay is a homogeneous fluorescence-based assay for detecting the intracellular calcium level using FDSS kinetic plate reader system.
HTR2A-CHO cells were dispensed at 2000 cells/3uL/well in 1536-well black-clear bottom plates using a Multidrop Dispenser. After the assay plates were incubated at a 37 C/5% CO2 incubator for 18 h, 3 uL of Dye Loading Buffer was transferred to the assay plate by a Flying Reagent Dispenser. The assay plates were incubated at 37 C for 1h. For agonist mode, 23 nL of compounds dissolved in DMSO, positive controls or DMSO only was transferred to the assay plate by a pin tool. The fluorescence intensity in the plates was measured using FDSS 7000EX kinetic plate reader for 2 min at 1 sec intervals.
In general terms: qHTS replaces the single test concentration by a dilution series.
Consider `CCCCCCCC(C)=O`, for which the Potency result is “inactive”.
`COc1cccc(O)c1`: the Potency entry was “inactive”.
On the same count and under the same terms, with `CCCCCCCC/C=C\CCCCCCCCN` the figure was 21.3 µM (active).
On to `CCC(CO)(CO)COCC(CC)(CO)CO`, for which the Potency entry is “inactive”.
Regarding `CC(C)=CCC1C(=O)N(c2ccccc2)N(c2ccccc2)C1=O`, the Potency result is “inactive”.
Regarding `O=C(O)c1ccc(Cl)cc1Cl`, the Potency entry is “inactive”.
Still for that read-out and setting: with `Oc1ccc2c(c1)OCO2` the entry was “inactive”.
On to `C=CCN1CCc2nc(N)sc2CC1`, for which the Potency was 6.01 µM (active).
For `Nc1ccc(S(=O)(=O)Nc2ccccn2)cc1`, the Potency entry was “inactive”.
In the case of `C=C(C)C(=O)OCCCCCCCCCCOC(=O)C(=C)C`, the Potency entry was “inactive”.
Regarding `CN1CCCN=C1COC(=O)C(O)(c1ccccc1)C1CCCCC1` (stereo not given), the Potency entry is “inactive”.
For `Cc1c(C)c([N+](=O)[O-])c(C(C)(C)C)c([N+](=O)[O-])c1C`, the Potency entry was “inactive”.
Same read-out and setting: the value for `Cc1ccc(=O)n(-c2ccccc2)c1` was “inactive”; that for `N#Cc1cscn1` was “inactive”; that for `CCOC(=O)C1=NOC(c2ccccc2)(c2ccccc2)C1` was “inactive”.
On the same count and under the same terms, with `O=C1N(c2ccccc2)c2ccccc2C1(Cc1ccncc1)Cc1ccncc1` the entry was “inactive”.
The same measure, in the same setting: the value for `CCOC(=O)C1CC(=O)C(=C(O)C2CC2)C(=O)C1` (stereo not given) was “inactive”.
On to `CCCC(=O)OCOC(=O)C1=C(C)NC(C)=C(C(=O)OC)C1c1cccc(Cl)c1Cl` (stereo not given), for which the Potency result was “inactive”.
`BrC/C=C/CBr`: the activation is -0.944% [at 15.9 µM].
On to `CCOc1ccccc1N`, for which the Potency result was “inactive”.
Still for that read-out and setting: with `O=C1c2ccccc2C(=O)C1c1ccc(Br)cc1` the entry was “inactive”; with `COc1ccccc1Oc1c(NS(=O)(=O)c2ccc(C(C)(C)C)cc2)nc(-c2ncccn2)nc1OCCO`, “inactive”; with `CN(C)CCC=C1c2ccccc2C=Cc2ccccc21`, “inactive”.
On the same count and under the same terms, the value for `COC(=O)C1=C(C)NC(C)=C(C(=O)OC(C)(C)CN(C)CCC(c2ccccc2)c2ccccc2)C1c1cccc([N+](=O)[O-])c1` (stereo not given) was “inactive”.
On to `C[C@]12CCC(=O)C=C1CC[C@@H]1[C@@H]2[C@@H](O)C[C@@]2(C)[C@H]1CC[C@]2(O)C(=O)COC(=O)CCC(=O)O`, for which the Potency result was “inactive”.
For the molecule `Cc1ccc2ccccc2n1`, the Potency result is “inactive”.
For `O=C(O)CNCC(=O)O`, the activation is -1.98% [at 7.02 µM].
Turning to `O=C(NS(=O)(=O)/C=C/c1ccccc1)c1ccc(F)cc1Cl`, the Potency entry was “inactive”.
For `Nc1c2c(nc3ccccc13)CCCC2O` (stereo not given), the Potency entry is “inactive”.
Take `CCC(=O)OC(=O)CC`: the Potency entry is “inactive”.
Turning to `C=CCNc1nc(NCC=C)nc(N2CCN(C(c3ccc(F)cc3)c3ccc(F)cc3)CC2)n1`, the Potency was 2.68 µM (active).
`CCCCCCCCCCCCCC(=O)OCC`: the Potency result was “inactive”.
As to `CC(=O)c1cnccn1`, the Potency result was “inactive”.
On to `COC(=O)C1=C(C)NC(C)=C(C(=O)OCCN2CCN(C(c3ccccc3)c3ccccc3)CC2)C1c1cccc([N+](=O)[O-])c1` (stereo not given), for which the Potency result was “inactive”.
Take `O=C(O)c1ccc2cc(O)ccc2c1`: the Potency entry was “inactive”.
For `O=c1[nH]c(=O)c2[nH]c(=O)[nH]c2[nH]1`, the activation is -9.75% [at 7.02 µM].
As for `CC(C)(C)C1=CC(=O)C(C(C)(C)C)=CC1=O`, the Potency is 3.79 µM (active).
As for `CC(=O)OCC(=O)[C@@]1(O)CC[C@H]2[C@@H]3CCC4=CC(=O)C=C[C@]4(C)[C@@]3(F)[C@@H](O)C[C@@]21C`, the Potency entry is “inactive”.
Consider `Cc1cccc(C)c1NC(=O)c1ccc(N)cc1`, for which the Potency entry was “inactive”.
Regarding `C#CC(C)N(C)C(=O)Nc1ccc(Cl)cc1` (stereo not given), the Potency result is “inactive”.
